From PubChem BioAssay AID2590 (National Center for Advancing Translational Sciences (NCATS), 2010)
“And” between values parts separate entries of the source, which are not always exact repeats. Equal values may be shown once. Records with an inconclusive call do not appear. The source made the active and inactive calls. Calls follow the shape of the dose curve; as a rule, active = well fitted curve in the direction sought with a large enough effect; inconclusive = small, poorly fitted or top-dose-only effect, or another doubt; inactive = no such curve, though single readings can be large or run the other way.

Biological target: Lysosomal acid glucosylceramidase (Homo sapiens) (UniProt P04062)
Assay: qHTS Assay for Inhibitors and Activators of N370S glucocerebrosidase as a Potential Chaperone Treatment of Gaucher Disease: Primary Screen Confirmation;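 as to activity change, negative = inhibition: 0% = enzyme with DMSO and -100% = no enzyme basal signal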
Settings: N370S glucocerebrosidase enzyme activity, fluorogenic substrate; series mostly up to 54 µM; activity change, negative = inhibition: at the top concentration
Source text: NIH Chemical Genomics Center [NCGC]
NIH Molecular Libraries Probe Production Centers Network [MLPCN]
Assay Submitter (PI): Wei Zheng
Glucocerebrosidase (GC) catalyzes the hydrolysis of beta-glucocerebroside to glucose and ceramide in lysosomes. Mutations in the glucocerebrosidase gene result in Gaucher disease, an autosomal recessive lysosomal storage disorder. Many of the mutations encountered in patients with Gaucher disease are missense alterations that may cause misfolding, decreased stability and/or mistrafficking of this lysosomal protein. […] These inhibitors include iminosugar analogs and three non-iminosugar inhibitors identified from a previous HTS of 62,000 compounds with the wild type recombinant enzyme. However, the enhancement of enzyme activity by the chaperone action of an enzyme inhibitor must be balanced against the direct inhibition of the enzyme. An enzyme activator could also function as a chaperone by binding to the enzyme and helping to correct its misfolding and mistrafficking. While activators for GC have not yet been identified, they may have better therapeutic potential than inhibitors. Therefore the discovery and development of chemical activators may provide a new strategy for the chaperone therapy.
We have optimized a new assay using N370S mutant GC derived from the spleen of a Gaucher patient. […] In addition, the MLPCN compound library has expanded, which increases the chance of finding new and better probes.
NCGC Assay Protocol Summary:
This is a fluorogenic enzyme assay with 4-methylumbelliferyl-beta-D-glucopyranoside as the substrate and N370S glucocerebrosidase from human spleen homogenate as the enzyme preparation. Upon the hydrolysis of this fluorogenic substrate, the resulting product, […] which can be detected by a standard fluorescence plate reader. Data were normalized to the controls for basal activity (without enzyme) and 100% activity (with enzyme). The AC50 values were determined from concentration-response data modeled with the standard Hill equation.
Assay buffer: 50 mM citric acid (titrated with potassium phosphate to pH 5.0), 100 mM potassium chloride, 10 mM sodium chloride, 1 mM magnesium chloride, 0.01% Tween-20.
1536-well assay protocol:
(1) Add 2 ul/well of spleen homogenate (27 ug final)
(2) Add 23 nL compounds in DMSO solution. The final titration was 0.5 nM to 58 uM.
(3) Add 2 ul of substrate (1 mM final)
(4) Incubate at 37C for 40 min.
(5) Add 2 ul stop solution (1M NaOH and 1M Glycine mixture, pH 10)
(6) Detect the assay plate in a ViewLux plate reader (PerkinElmer) with Ex=365 nm and Em=440nm.
Keywords: Glucocerebrosidase, beta-glucosidase, Gaucher Disease, pharmacological chaperone, chaperone therapy, high throughput screening, glucocerebrosidase inhibitor, MLSMR, MLSCN, NIH Roadmap, qHTS and NCGC
Potency is read from the fitted curve at half-maximal effect.

Lysosomal acid glucosylceramidase (Homo sapiens), sequence (P04062 whole entry N409S): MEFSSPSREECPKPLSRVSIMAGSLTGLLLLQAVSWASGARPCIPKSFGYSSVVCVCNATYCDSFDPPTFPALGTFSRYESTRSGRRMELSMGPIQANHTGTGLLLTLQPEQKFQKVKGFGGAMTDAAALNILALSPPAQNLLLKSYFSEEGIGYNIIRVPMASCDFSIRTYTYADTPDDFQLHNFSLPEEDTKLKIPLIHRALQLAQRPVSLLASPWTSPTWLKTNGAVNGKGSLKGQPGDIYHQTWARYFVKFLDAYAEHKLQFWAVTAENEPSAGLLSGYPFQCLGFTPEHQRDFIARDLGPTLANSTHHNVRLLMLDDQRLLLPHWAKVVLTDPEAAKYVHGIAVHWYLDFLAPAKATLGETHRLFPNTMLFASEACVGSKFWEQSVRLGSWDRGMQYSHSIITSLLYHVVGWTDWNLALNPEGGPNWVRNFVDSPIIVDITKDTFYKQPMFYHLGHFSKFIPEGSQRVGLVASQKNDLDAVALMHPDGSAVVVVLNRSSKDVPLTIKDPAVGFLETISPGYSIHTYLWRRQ

Activity change, negative = inhibition, inactive:
O=C(Nc1cnn(Cc2ccc(F)cc2)c1)c1cnn2c(C(F)F)cc(-c3ccccc3)nc12 42.8%, Cc1ccc(-c2nc(N3CCN(S(=O)(=O)c4ccc(F)cc4)CC3)c3ccc(Cl)cc3n2)cc1 -0.526%, Cc1cccn2c(=O)c3cc(C(=O)NCCc4ccccc4)sc3nc12 8.55%, COc1ccc(-c2cc3ccc(OCC(C)=O)cc3oc2=O)cc1 28.4%, COc1ccccc1NC(=O)COc1ccccc1C(=O)Nc1ccccc1 10.7%, COCCNC(=O)/C(C#N)=C/c1c(N2CCN(C)CC2)nc2c(C)cccn2c1=O 0.625%, CC(=O)Nc1ccc(NC(=O)COc2ccccc2C(=O)Nc2cccc(Cl)c2Cl)cc1 -7.21%, CC(C)C(C)NC(=O)CSc1nc2scc(-c3ccco3)c2c(=O)n1-c1ccccc1 (stereo not given) 6.41%

Potency, inactive:
O=C(Nc1ccccc1)Nc1ccccc1

Potency, active:
O=S(=O)(c1cc(Cl)cc(Cl)c1)N1CCN(c2nc(-c3cccs3)nc3ccccc23)CC1 2.53 µM, COc1ccccc1S(=O)(=O)N1CCN(c2nc(-c3cccs3)nc3ccccc23)CC1 0.73 µM, CC(C)(C)C(=O)OCCNc1nc(-c2ccccc2)nc2ccccc12 1.42 µM, COc1ccc(N(CC(=O)NC2CCCCC2)S(=O)(=O)c2c(C)[nH]c(=O)[nH]c2=O)cc1 11.2 µM, Cc1ccc(S(=O)(=O)N2CCN(c3nc(C(N)=O)nc4ccccc34)CC2)cc1 13 µM, S=C(NCCCc1cnc[nH]1)NCCCN(Cc1ccc(Cl)cc1)c1ccc(-c2ccccc2)cn1 1.27 µM, Cc1ccc(S(=O)(=O)N2CCN(c3nc(-c4cccs4)nc4ccccc34)CC2)c(C)c1 0.291 µM, CN(CCCc1cnc[nH]1)C(=S)NCCCN(Cc1ccc(Cl)cc1)c1ccc(Br)cn1 11.4 µM, Cc1cc(C)cc(S(=O)(=O)N2CCN(c3nc(-c4cccs4)nc4ccccc34)CC2)c1 1.03 µM, CN(CCN(C)c1nc(-c2cccs2)nc2ccccc12)C(=O)OC(C)(C)C 5.8 µM, CN(CCCN(Cc1ccc(Cl)cc1)c1ccc(Br)cn1)C(=S)NCCCc1cnc[nH]1 2.53 µM, CC(C)(C)c1cccc(S(=O)(=O)N2CCN(c3nc(-c4cccs4)nc4ccccc34)CC2)c1 1.63 µM, CC(C)S(=O)(=O)N1CCN(c2nc(-c3cccs3)nc3ccccc23)CC1 5.07 µM, COc1ccc(S(=O)(=O)N2CCN(c3nc(-c4cccs4)nc4ccccc34)CC2)cc1OC 1.16 µM, Cc1cc(C)cc(N(CC(=O)Nc2ccc(C(F)(F)F)cc2)S(=O)(=O)c2c(C)[nH]c(=O)[nH]c2=O)c1 2.59 µM, S=C(NCCCc1cnc[nH]1)NCCCN(Cc1ccc(Cl)cc1)c1ncc(Br)cn1 1.79 µM, O=S(=O)(c1ccc2c(c1)CCCC2)N1CCN(c2nc(-c3cccs3)nc3ccccc23)CC1 0.713 µM, Cc1ccc(S(=O)(=O)N2CCN(c3nc(-c4cccs4)nc4ccccc34)CC2)cc1 259 nM and 730 nM and 366 nM, Clc1ccc(CN(CCCNc2ncnc(NCCCc3cnc[nH]3)n2)c2ccc(Br)cn2)cc1Cl 5.66 µM, O=S(=O)(c1ccc2c(c1)OCCO2)N1CCN(c2nc(-c3cccs3)nc3ccccc23)CC1 410 nM and 450 nM, COc1ccc(S(=O)(=O)N2CCN(c3nc(-c4ccccc4)nc4ccccc34)CC2)cc1 3.66 µM, O=S(=O)(c1ccc2ncsc2c1)N1CCN(c2nc(-c3cccs3)nc3ccccc23)CC1 0.366 µM, O=C(NCCCc1cnc[nH]1)NCCCN(Cc1ccc(Cl)cc1)c1ccc(Br)cn1 1.01 µM, CN1CCOc2cc(S(=O)(=O)N3CCN(c4nc(-c5cccs5)nc5ccccc45)CC3)ccc21 0.58 µM, Cc1ccc2nc(-c3ccc(SCC(=O)N4CCc5ccccc54)nc3)[nH]c2c1 10 µM, NCCCN(Cc1ccc(Cl)c(Cl)c1)c1ccc(Br)cn1 18.3 µM, O=S(=O)(c1ccc2ncccc2c1)N1CCN(c2nc(-c3cccs3)nc3ccccc23)CC1 0.8 µM, CS(=O)(=O)N1CCN(c2nc(-c3cccs3)nc3ccccc23)CC1 11.4 µM, S=C(NCCCc1cnc[nH]1)NCCCN(Cc1ccc(Cl)c(Cl)c1)c1ccccn1 7.29 µM, C#CCOCCOCCOCCNc1nc(N2CCN(C(=O)CCCCCCCCCCNC(=O)[C@H](CO)n3cc(CCCSC)nn3)CC2)nc(N2CCN(C(=O)CCCCCCCCCCNC(=O)[C@H](CCCN=C(N)N)n3cc(C[C@@H](C)CC)nn3)CC2)n1 6.51 µM, NC(=NCCCCCCN=C(N)/N=C(\N)Nc1ccc(Cl)cc1)/N=C(\N)Nc1ccc(Cl)cc1 11.6 µM and 18.3 µM and 16.3 µM
